High-throughput results (PubChem)
Hits are enriched below; roughly 4.7% of the tested compounds scored in any of these assays.
TRHR ag – qHTS for Small Molecule Agonists and Allosteric Enhancers of Human TRH Receptor: Primary Screen for Agonists; Thyrotropin-releasing hormone receptor (Homo sapiens), P34981; activation, % at 2 µM; 360,000 compounds, 0.18% hits; TRHR cells, calcium flux fluo-8, FDSS agonist mode; also: 0% is about no effect
Target sequence (P34981 whole entry, looked up): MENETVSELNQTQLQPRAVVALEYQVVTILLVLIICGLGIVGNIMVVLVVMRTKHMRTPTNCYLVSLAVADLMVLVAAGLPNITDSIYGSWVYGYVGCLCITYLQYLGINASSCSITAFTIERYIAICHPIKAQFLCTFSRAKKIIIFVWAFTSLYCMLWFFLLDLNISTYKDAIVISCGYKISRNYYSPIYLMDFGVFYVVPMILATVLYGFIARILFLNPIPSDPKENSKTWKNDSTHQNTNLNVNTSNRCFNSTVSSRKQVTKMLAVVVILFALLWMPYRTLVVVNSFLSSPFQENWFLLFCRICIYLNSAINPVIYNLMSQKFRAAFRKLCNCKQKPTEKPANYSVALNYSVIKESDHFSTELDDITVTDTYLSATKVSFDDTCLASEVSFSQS
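Agonist-mode FDSS calcium read (Ex 480/Em 530, 1 s cycles) in 1536-well TRHR cells with fluo-8 dye, after 10-cycle baseline and 23 nL compound addition; TRH at EC20 (10 nM final) added afterwards for the enhancer phase.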
TRHR enhancer – qHTS for Small Molecule Agonists and Allosteric Enhancers of Human TRH Receptor: Primary Screen for Enhancers; Thyrotropin-releasing hormone receptor (Homo sapiens), P34981; TRHR cells, fluo-8 calcium fluorescence, EC20 TRH enhancement; enhancement, % at 2 µM; 360,000 compounds, 0.66% hits; in the data active = enhancement above about 30%; also: 0% is about no effect
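Enhancer read-out: after compound pinning and an initial kinetic agonist-mode read, an EC20 of TRH (10 nM final) was injected and fluo-8 calcium signal (Ex 480/Em 530) followed at 1 s/cycle for 100 cycles in TRHR-expressing cells.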
D1 PAM – Potentiators of Human D1 Dopamine Receptor: qHTS. D(1A) dopamine receptor (Homo sapiens), P21728. HEK293 TREx D1 cells, calcium flux, dopamine EC20 potentiation. 360,000 compounds, 0.036% hits. potentiation, % at 10 µM; in the data active = potentiation above about 30%; also: 0% is about no effect
D1 agonist – Allosteric Agonists of the Human D1 Dopamine Receptor: qHTS | activation, % at 2 µM | AID 504660, 2011 | 360,000 compounds, 1% hits | D(1A) dopamine receptor (Homo sapiens), P21728 | HEK293 T-REx D1 cells, calcium flux, agonist mode; also: 0% is about no effect
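Tetracycline-induced HEK293 TREx D1 cells, force-coupled to calcium signalling, were dye-loaded with a no-wash calcium kit. Compound was pin-added after a 10 s baseline. Fluorescence was read kinetically at 1 cycle/s for 180 s, with calcium rises flagged as agonism.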
D1 antagonist – Antagonist of Human D 1 Dopamine Receptor: qHTS; AID 504652, 2011; activity change, negative = inhibition, % at 10 µM; HEK293 TREx D1 cells, calcium flux, dopamine EC80; active compounds read low; D(1A) dopamine receptor (Homo sapiens), P21728; 360,000 compounds, 3.2% hits; in the data active = activity change below about -30%; also: % is scaled to controls: 0 for no effect and ±100 for the full control effect
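Allosteric or orthosteric antagonism assessed as attenuation of the calcium response to EC80 dopamine, added 180 s after compound, in induced HEK293 Trex D1 cells loaded with no-wash calcium dye.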
* = called active by the depositor; . = not tested or not shown; ! = not active in a repeat. Rule as the data show it, unless noted: active = activation above about 30%; inactive = the rest.

SMILES	TRHR ag	TRHR enhancer	D1 PAM	D1 agonist	D1 antagonist
Cc1ccccc1OCC(=O)NNC(=O)c1ccc2c(=O)n3c(nc2c1)CCC3	-0.3	1.5	-3.4	3.5	-2.8
O=C(O)CCc1ccc(-c2cccs2)n1CC(=O)Nc1ccccc1C(F)(F)F	-0.2	3.0	-2.8	2.4	-38.8*!
Cc1cc(NS(=O)(=O)c2ccc(NC(=O)COc3c(C)cc(Br)cc3C)cc2)no1	-0.8	2.5	-6.1	88.2*!	5.5
Cc1ccc(S(=O)(=O)Cc2ccc(C(=O)NC3CCCC3)o2)cc1	-0.4	-0.7	-0.3	1.1	-6.8
CC(C)CCn1c(/C=C/c2ccccc2)nc2ccccc21	-0.8	1.2	-5.0	10.5	-32.4*
COc1ccc(C(CCNCc2ccc(OC)c(OC)c2)c2ccc(F)cc2)cc1 (stereo not drawn)	0.5	-1.9	3.0	26.5	-3.2
Cc1cccc(C)c1NC(=O)COC(=O)Cc1ccsc1	0.3	0.3	-5.6	2.7	9.8
CCc1cnc2c(c1SCc1ccccc1C)c(=O)n(C)c(=O)n2C	-0.1	1.4	3.8	-0.8	.
Cc1nnc2sc(SCc3ccccc3)nn2c1=O	0.1	33.6*	-6.5	-1.5	6.7
COc1ccc(Nc2cc(O)c3ncccc3c2)cc1	-0.5	-2.0	-8.1	0.4	-2.6
CN1C(=O)c2ccc(C(=O)NCc3ccc4c(c3)OCO4)cc2C1=O	-0.4	0.9	-3.1	0.4	-33.7*
CCOC(=O)Cn1c(=O)oc2cc(S(=O)(=O)N3CCN(c4ccc(C(C)=O)cc4)CC3)ccc21	0.9	5.0	-4.6	9.3	-42.7*
CC(C)c1ccc(NC(=O)C2=CC=CN3CCS(=O)(=O)N=C23)cc1	-1.2	11.2	-6.5	13.8	-32.0*
COC(=O)CC1C(=O)NCCN1C(=O)c1ccc([N+](=O)[O-])cc1 (stereo not drawn)	0.7	7.6	-5.0	-0.5	-2.0
Cn1c(-c2nonc2N)nc2ccccc21	0.1	-6.2	0.6	2.9	6.5
COc1ccc(NC(=O)CSc2nnc(Cc3cccn3C)n2CCc2ccccc2)c(OC)c1	-0.6	7.1	2.6	-0.6	1.2
Cc1ccc(CN2COc3ccc4c(-c5ccccc5)cc(=O)oc4c3C2)cc1	0.6	55.3*	-2.4	10.6	-17.3
CCN(Cc1cnn(C)c1)C(=O)c1ccc(OC2CCN(S(=O)(=O)N(C)C)CC2)cc1	-1.9	9.1	-5.2	9.5	-42.2*
CCN(CC)C(=O)Cn1cc(C(=O)C(=O)NCCCN2CCOCC2)c2ccccc21	-0.1	-1.3	0.2	1.8	-34.1*
O=C(Cc1ccccc1)Nc1ccc(NC(=O)c2ccc(Br)cc2)cc1	0.2	2.0	5.9	3.1	-10.1
Cn1cnc([N+](=O)[O-])c1Oc1cccc2ccccc12	-0.8	37.5*	1.9	-0.5	-2.8
CN(CC(O)COc1ccc2ccccc2c1)C1CCCCC1 (stereo not drawn)	1.6	-6.8	-8.1	31.6*	-3.3
O=C(Nc1ccc(N2CCN(C(=O)c3ccccc3)CC2)c(Cl)c1)c1ccco1	-1.2	-5.6	-5.3	3.9	-33.4*
CCCc1cc(N2CCN(c3ccc(OC)cc3)CC2)n2cnnc2n1	-1.3	2.4	-1.9	4.7	-33.5*
CC(OC(=O)c1cccs1)C(=O)NCc1ccco1 (stereo not drawn)	-0.1	0.9	0.8	0.1	-17.9
CN1N=C(C(=O)Nc2ccc3c(c2)CCC3)CCC1=O	0.2	-1.0	-3.3	1.2	-32.2*
O=C(Nc1ccc(F)cc1)c1cccc(N2C(=O)C3C4C=CC(C4)C3C2=O)c1 (stereo not drawn)	0.3	7.1	-5.0	9.1	2.2
O=C(NCC(O)c1ccc([N+](=O)[O-])cc1)Nc1ccccc1 (stereo not drawn)	-0.7	-6.1	-0.5	5.0	-0.5
